# Results as given in publication PMC5540273 (PLoS ONE, 2017).
# Where two headings read alike, the source gives them in different places.
# Assays:
# FGFR1 = settings: concentration: 1 μM,replicates: in singlicate; n = 1
# FGFR2 = settings: concentration: 1 μM,replicates: in singlicate; n = 1
# FGFR3 = settings: concentration: 1 μM,replicates: in singlicate; n = 1
# FGFR4 = settings: concentration: 1 μM,replicates: in singlicate; n = 1
# FGR = settings: concentration: 1 μM,replicates: in singlicate; n = 1
# FLT1 = settings: concentration: 1 μM,replicates: in singlicate; n = 1
# FLT3-autoinhibited = settings: concentration: 1 μM,replicates: in singlicate; n = 1
# FLT3 = settings: concentration: 1 μM,replicates: in singlicate; n = 1
# FLT4 = settings: concentration: 1 μM,replicates: in singlicate; n = 1
# FRK = settings: concentration: 1 μM,replicates: in singlicate; n = 1
# FYN = settings: concentration: 1 μM,replicates: in singlicate; n = 1
# GAK = settings: concentration: 1 μM,replicates: in singlicate; n = 1
# GCN2(Kin.Dom.2,S808G) = test system: T1, GCN2(Kin.Dom.2,S808G); settings: concentration: 1 μM,replicates: in singlicate; n = 1
# T1 construct: gene EIF2AK4
# GRK1 = settings: concentration: 1 μM,replicates: in singlicate; n = 1
# GRK2 = test system: T2, GRK2; settings: concentration: 1 μM,replicates: in singlicate; n = 1
# T2 construct: gene ADRBK1
# GRK3 = test system: T3, GRK3; settings: concentration: 1 μM,replicates: in singlicate; n = 1
# T3 construct: gene ADRBK2
# GRK4 = settings: concentration: 1 μM,replicates: in singlicate; n = 1
# GRK7 = settings: concentration: 1 μM,replicates: in singlicate; n = 1
# GSK3A = settings: concentration: 1 μM,replicates: in singlicate; n = 1
# GSK3B = settings: n = 1
# [1] = concentration: 1 μM,replicates: in singlicate
# 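Note: KINOMEscan kinase panel screen.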
smiles,measurement,setting,value
COc1cccc(OC)c1C(=O)Nc1cccc(-c2nn3ccccc3c2-c2ccnc(Nc3cccc(F)c3)n2)c1 [GSK361065],%Inh,FGFR1,11%
same,%Inh,FGFR2,0%
same,%Inh,FGFR3,0%
same,%Inh,FGFR4,0%
same,%Inh,FGR,23%
same,%Inh,FLT1,32%
same,%Inh,FLT3-autoinhibited,0%
same,%Inh,FLT3,49%
same,%Inh,FLT4,27%
same,%Inh,FRK,16%
same,%Inh,FYN,22%
same,%Inh,GAK,6%
same,%Inh,"GCN2(Kin.Dom.2,S808G)",0%
same,%Inh,GRK1,0%
same,%Inh,GRK2,0%
same,%Inh,GRK3,0%
same,%Inh,GRK4,0%
same,%Inh,GRK7,17%
same,%Inh,GSK3A,24%
same,%Inh,GSK3B; [1],0%
COc1cccc(CNC(=O)NC2CCN(c3ccnc(Nc4cc(OC)c(OC)c(OC)c4)n3)C2)c1 (stereo not drawn) [GSK1379765],%Inh,FGFR1,0%
same,%Inh,FGFR2,49%
same,%Inh,FGFR3,23%
same,%Inh,FGFR4,2%
same,%Inh,FGR,18%
same,%Inh,FLT1,26%
same,%Inh,FLT3-autoinhibited,14%
same,%Inh,FLT3,47%
same,%Inh,FLT4,23%
same,%Inh,FRK,21%
same,%Inh,FYN,12%
same,%Inh,GAK,0%
same,%Inh,"GCN2(Kin.Dom.2,S808G)",0%
same,%Inh,GRK1,0%
same,%Inh,GRK2,0%
same,%Inh,GRK3,19%
same,%Inh,GRK4,74%
same,%Inh,GRK7,0%
same,%Inh,GSK3A,0%
same,%Inh,GSK3B; [1],7%
Cc1n[nH]c2cc(Nc3ccnc(Nc4cccc(CN5CCOCC5)c4)n3)ccc12 [GW682569],%Inh,FGFR1,15%
same,%Inh,FGFR2,0%
same,%Inh,FGFR3,32%
same,%Inh,FGFR4,0%
same,%Inh,FGR,49%
same,%Inh,FLT1,70%
same,%Inh,FLT3-autoinhibited,18%
same,%Inh,FLT3,68%
same,%Inh,FLT4,65%
same,%Inh,FRK,0%
same,%Inh,FYN,75%
same,%Inh,GAK,74%
same,%Inh,"GCN2(Kin.Dom.2,S808G)",39%
same,%Inh,GRK1,5%
same,%Inh,GRK2,31%
same,%Inh,GRK3,24%
same,%Inh,GRK4,64%
same,%Inh,GRK7,0%
same,%Inh,GSK3A,0%
same,%Inh,GSK3B; [1],15%
CN(c1ccc2c(c1)nc(NCc1ccc(F)cc1)n2C)c1ccnc(Nc2ccc(CS(C)(=O)=O)cc2)n1.Cl [GW813244],%Inh,FGFR1,75%
same,%Inh,FGFR2,59%
same,%Inh,FGFR3,21%
same,%Inh,FGFR4,22%
same,%Inh,FGR,28%
same,%Inh,FLT1,98.9%
same,%Inh,FLT3-autoinhibited,1%
same,%Inh,FLT3,98.3%
same,%Inh,FLT4,99.9%
same,%Inh,FRK,77%
same,%Inh,FYN,74%
same,%Inh,GAK,15%
same,%Inh,"GCN2(Kin.Dom.2,S808G)",68%
same,%Inh,GRK1,27%
same,%Inh,GRK2,0%
same,%Inh,GRK3,0%
same,%Inh,GRK4,0%
same,%Inh,GRK7,0%
same,%Inh,GSK3A,14%
same,%Inh,GSK3B; [1],11%
Cc1ccn2nc(-c3ccc(F)cc3)c(-c3ccncc3)c2c1.Cl [GW457859],%Inh,FGFR1,0%
same,%Inh,FGFR2,85%
same,%Inh,FGFR3,4%
same,%Inh,FGFR4,0%
same,%Inh,FGR,0%
same,%Inh,FLT1,15%
same,%Inh,FLT3-autoinhibited,14%
same,%Inh,FLT3,0%
same,%Inh,FLT4,0%
same,%Inh,FRK,0%
same,%Inh,FYN,0%
same,%Inh,GAK,0%
same,%Inh,"GCN2(Kin.Dom.2,S808G)",0%
same,%Inh,GRK1,0%
same,%Inh,GRK2,0%
same,%Inh,GRK3,40%
same,%Inh,GRK4,0%
same,%Inh,GRK7,59%
same,%Inh,GSK3A,9%
same,%Inh,GSK3B; [1],0%
O=C(NOCC1CC1)c1cc(Br)c(F)c(F)c1Nc1ccc(I)cc1Cl,%Inh,FGFR1,0%
same,%Inh,FGFR2,1%
same,%Inh,FGFR3,0%
same,%Inh,FGFR4,0%
same,%Inh,FGR,0%
same,%Inh,FLT1,0%
same,%Inh,FLT3-autoinhibited,0%
same,%Inh,FLT3,0%
same,%Inh,FLT4,0%
same,%Inh,FRK,0%
same,%Inh,FYN,0%
same,%Inh,GAK,0%
same,%Inh,"GCN2(Kin.Dom.2,S808G)",10%
same,%Inh,GRK1,30%
same,%Inh,GRK2,0%
same,%Inh,GRK3,0%
same,%Inh,GRK4,0%
same,%Inh,GRK7,0%
same,%Inh,GSK3A,33%
same,%Inh,GSK3B; [1],0%
C[C@@H](Oc1cc(-n2cnc3cc(-c4cnn(C)c4)ccc32)sc1C(N)=O)c1ccccc1Cl [GSK580432],%Inh,FGFR1,91.9%
same,%Inh,FGFR2,89%
same,%Inh,FGFR3,92.7%
same,%Inh,FGFR4,38%
same,%Inh,FGR,72%
same,%Inh,FLT1,87%
same,%Inh,FLT3-autoinhibited,28%
same,%Inh,FLT3,99.4%
same,%Inh,FLT4,99.8%
same,%Inh,FRK,12%
same,%Inh,FYN,47%
same,%Inh,GAK,95.3%
same,%Inh,"GCN2(Kin.Dom.2,S808G)",99.2%
same,%Inh,GRK1,4%
same,%Inh,GRK2,38%
same,%Inh,GRK3,0%
same,%Inh,GRK4,85%
same,%Inh,GRK7,0%
same,%Inh,GSK3A,0%
same,%Inh,GSK3B; [1],0%
Cn1ccc2ncnc(Oc3ccc(NC(=O)Nc4cc(C(C)(C)C)on4)c(Cl)c3)c21,%Inh,FGFR2,72%
same,%Inh,FGFR3,23%
same,%Inh,FGFR4,73%
same,%Inh,FGR,32%
same,%Inh,FLT1,97.6%
same,%Inh,FLT3-autoinhibited,15%
same,%Inh,FLT3,99.9%
same,%Inh,FLT4,99.8%
same,%Inh,FRK,96.3%
same,%Inh,FYN,35%
same,%Inh,GAK,13%
same,%Inh,"GCN2(Kin.Dom.2,S808G)",0%
same,%Inh,GRK1,16%
same,%Inh,GRK2,62%
same,%Inh,GRK3,1%
same,%Inh,GRK4,0%
same,%Inh,GRK7,8%
same,%Inh,GSK3A,0%
same,%Inh,GSK3B; [1],0%
COc1cccc(C2=C(Nc3cccc(Cl)c3)C(=O)NC2=O)c1 [SB-341556],%Inh,FGFR1,21%
same,%Inh,FGFR2,23%
same,%Inh,FGFR3,29%
same,%Inh,FGFR4,15%
same,%Inh,FGR,5%
same,%Inh,FLT1,13%
same,%Inh,FLT3-autoinhibited,4%
same,%Inh,FLT3,0%
same,%Inh,FLT4,15%
same,%Inh,FRK,16%
same,%Inh,FYN,25%
same,%Inh,GAK,12%
same,%Inh,"GCN2(Kin.Dom.2,S808G)",0%
same,%Inh,GRK1,27%
same,%Inh,GRK2,0%
same,%Inh,GRK3,22%
same,%Inh,GRK4,27%
same,%Inh,GRK7,0%
same,%Inh,GSK3A,70%
same,%Inh,GSK3B; 1 µM,35%
CCn1c(-c2nonc2N)nc2cncc(Br)c21 [SB-738004],%Inh,FGFR1,3%
same,%Inh,FGFR2,69%
same,%Inh,FGFR3,24%
same,%Inh,FGFR4,2%
same,%Inh,FGR,17%
same,%Inh,FLT1,21%
same,%Inh,FLT3-autoinhibited,53%
same,%Inh,FLT3,0%
same,%Inh,FLT4,19%
same,%Inh,FRK,0%
same,%Inh,FYN,0%
same,%Inh,GAK,17%
same,%Inh,"GCN2(Kin.Dom.2,S808G)",0%
same,%Inh,GRK1,32%
same,%Inh,GRK2,12%
same,%Inh,GRK3,69%
same,%Inh,GRK4,0%
same,%Inh,GRK7,16%
same,%Inh,GSK3A,29%
same,%Inh,GSK3B; [1],40%
Cc1ccc(CC(=O)N2CCc3cc(-c4cn(C)c5ncnc(N)c45)ccc32)cc1 [GSK2634758],%Inh,FGFR1,14%
same,%Inh,FGFR2,14%
same,%Inh,FGFR3,2%
same,%Inh,FGFR4,0%
same,%Inh,FGR,37%
same,%Inh,FLT1,32%
same,%Inh,FLT3-autoinhibited,0%
same,%Inh,FLT3,40%
same,%Inh,FLT4,0%
same,%Inh,FRK,0%
same,%Inh,FYN,41%
same,%Inh,GAK,34%
same,%Inh,"GCN2(Kin.Dom.2,S808G)",42%
same,%Inh,GRK1,0%
same,%Inh,GRK2,0%
same,%Inh,GRK3,24%
same,%Inh,GRK4,0%
same,%Inh,GRK7,0%
same,%Inh,GSK3A,9%
same,%Inh,GSK3B; [1],0%
